# Unmarked numbers belong to inactive results. How the calls were made is not given here.
# Target: Pantothenate synthetase (Mycobacterium tuberculosis (strain ATCC 25618 / H37Rv)) (UniProt P9WIL5)
# Experiment: Recombinant Mtb pantothenate synthetase (PanC) inhibitors, coupled enzyme, confirmatory (AID 375);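 further: 0% = full reaction with vehicle and 100% = no enzyme background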
# Details: coupled enzyme assay; at 10 µM, active compounds read high
# Sequence of Pantothenate synthetase (Mycobacterium tuberculosis (strain ATCC 25618 / H37Rv)) (P9WIL5 whole entry, looked up): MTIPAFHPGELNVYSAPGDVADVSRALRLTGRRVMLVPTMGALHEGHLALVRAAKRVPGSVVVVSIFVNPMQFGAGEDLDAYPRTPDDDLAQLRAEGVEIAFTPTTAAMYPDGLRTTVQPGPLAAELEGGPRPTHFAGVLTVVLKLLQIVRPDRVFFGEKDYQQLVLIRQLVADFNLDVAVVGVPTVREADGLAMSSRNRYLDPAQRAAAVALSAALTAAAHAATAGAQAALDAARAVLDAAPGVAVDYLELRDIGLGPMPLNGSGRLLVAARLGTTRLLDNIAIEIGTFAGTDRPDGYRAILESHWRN
row,SMILES,inhibition [%]
1,O=c1[nH]c2cccnc2n1Cc1ccco1,0
2,O=C(Nc1ccc(Br)cc1F)c1sccc1-n1cccc1,4
3,COc1cc(NC(=O)c2cc(CC(C)C)on2)c(OC)cc1Cl,5
4,Cc1cc(=O)n(C)c(=O)n1CCCNc1ccccc1,2
5,O=C(Nc1nnc(SCC(=O)N2CCCCC2)s1)C1CCCCC1,5
6,Cc1nnc(SCc2cccc(Oc3ccccc3)c2)n1N,0
7,CCN(CC)C(=O)c1ccc(NS(=O)(=O)c2ccccc2)cc1,0
8,COc1ccccc1-c1nc2n(n1)C(c1cccs1)C(C(=O)Nc1cccnc1)=C(C)N2 (centres undefined),0
9,CC1CN(S(=O)(=O)c2cccc(C(=O)OCc3cc(=O)oc4cc(O)ccc34)c2)CC(C)O1 (centres undefined),7
10,Cc1ccc2c(C)nc(NC3=NCN(C(C)C)CN3)nc2c1,0
11,Cc1cccc2sc(NC(=O)Cn3cccc3)nc12,0
12,O=S(=O)(c1cc(Cl)ccc1Br)N1CCOCC1,0
13,CNC(=O)CN(c1ccc(C(C)C)cc1)S(C)(=O)=O,0
14,COc1cccc(OCc2nnc(SCC(=O)OCc3ccccc3)o2)c1,0
15,CCOC(=O)CSc1nc2ccccc2n2cnnc12,0
16,O=C(Cc1cccs1)Nc1ccccc1C(=O)O,4
17,Cc1cccc(Cc2nnc(NC(=O)c3cccc(S(=O)(=O)N4CCOCC4)c3)s2)c1,0
18,Nc1nonc1N1CCCCC1,0
19,CN(C)CCCN1C(=O)CSC1c1ccccc1 (centres undefined),0
